From PubChem BioAssay (NCI)
Compounds without any hit were thinned out: in the full panel of roughly 83,000, 20% have a hit.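 Each cell line was grown in a 96-well plate and treated with one concentration of compound for 48 hours. Values below 10 were considered active.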 A number with no mark means an inactive call. Activity calls are given as the source filed them.

Tests used:
Test in all cases: NCI-60 one-dose screen, 48 h (100 = growth as untreated, 0 = no growth, -100 = all killed)
Settings in all cases: 10 µM
[1] = tested on: HCT-15 colon
[2] = tested on: HT29 colon
[3] = tested on: SNB-75 CNS
[4] = tested on: SNB-19 CNS
[5] = tested on: U251 CNS
[6] = tested on: PC-3 prostate
[7] = tested on: SK-MEL-5 melanoma
[8] = tested on: UACC-62 melanoma
[9] = tested on: LOX IMVI melanoma
[10] = tested on: SK-MEL-28 melanoma

Compound	growth [1]	growth [2]	growth [3]	growth [4]	growth [5]	growth [6]	growth [7]	growth [8]	growth [9]	growth [10]
CC(=O)c1c(O)cc2c3c1OC(C)(C)C1CCC(C)(CC31)O2 (stereo not given)	97.5%	90.6%	96%	98.7%	102%	88.8%	83.1%	88.5%	97.9%	111%
CC(=O)Nc1ccc2c(c1)C(N1CC3CCC(CC3)C1)c1ccccc1-2 (stereo not given)	53.3%	75.1%	88.6%	107%	77.7%	34.8%	49.3%	60.5%	93.3%	108%
O=C(O)c1ccc(CNc2ccc(C(=O)CCl)cc2)cc1	94.9%	96.4%	93.1%	103%	93.8%	91.9%	97.9%	95.3%	77.9%	95.2%
O=c1ccc2nc(-c3ccccc3)nn(-c3ccccc3)c-2c1	-75.9% (active)	-53.5% (active)	93.3%	78%	66.2%	43.5%	19.8%	30.1%	-51.9% (active)	26.4%
COc1ccc(Nc2nc(NCc3ccccc3)c3ccccc3n2)cc1	72.4%	49%	-33% (active)	14.4%	32.9%	57.3%	63.9%	65.3%	46.8%	67.7%
COc1ccc(-c2nc(SCC(=O)c3ccc(Br)cc3)[nH]c(=O)c2C#N)cc1	112%	101%	103%	109%	109%	95.1%	110%	104%	102%	115%
Oc1ccccc1-c1nnc(Cn2c(Cc3cccc4ccccc34)nc3ccccc32)o1	94%	102%	88.8%	87.1%	99.2%	89.5%	96.3%	88.7%	89.3%	103%
COC1OC2COC(c3ccccc3)OC2C(=O)C1NC(=O)c1ccccc1 (stereo not given)	101%	105%	83%	94.9%	109%	85%	108%	93.7%	90.1%	109%
Cc1ccc(-n2nnc3c(sc4ccccc43)c2=O)cc1	89.3%	5.36% (active)	31.4%	44.2%	18%	61.7%	76.9%	85.4%	39.3%	89.9%
CC(Oc1ccc(Cl)cc1)c1ccccc1 (stereo not given)	112%	106%	97.3%	99.7%	102%	93.4%	100%	97.6%	97.5%	106%
COc1ccc(-c2cn[nH]c2-c2cc(OC)c(OC)c(OC)c2)cc1	10.8%	3.22% (active)	44.7%	45.5%	16.2%	14.1%	-17.1% (active)	38%	27.3%	43.6%
COc1ccc(Nc2ccnc(N3CCN(c4ccnc5cc(Cl)ccc45)CC3)n2)cc1	7.35% (active)	-6.34% (active)	-20.9% (active)	28.7%	8.61% (active)	0.553% (active)	-55.1% (active)	-4.07% (active)	4.18% (active)	5.19% (active)
O=C(Nc1ccc(CN2CCOCC2)cc1)c1ccc(-c2cc(Cl)ccc2Cl)o1	17%	2.85% (active)	48%	54.7%	32.4%	41.4%	37.1%	-56.1% (active)	4.07% (active)	41.4%
FC(F)(F)c1ccc(-c2cnc(Cl)nc2NC2CCCCCC2)cc1	75.7%	19.1%	49.9%	31.2%	5.17% (active)	1.08% (active)	-8.26% (active)	16.2%	27.9%	37.6%
COc1ccc2oc(=O)cc(C3c4ccc([nH]4)C(c4cc(=O)oc5ccc(OC)cc45)c4ccc([nH]4)C(c4cc(=O)oc5ccc(OC)cc45)c4ccc([nH]4)C(c4cc(=O)oc5ccc(OC)cc45)c4ccc3[nH]4)c2c1 (stereo not given)	-62.4% (active)	-41.5% (active)	19.3%	26%	1.28% (active)	30.4%	-4.6% (active)	-8.02% (active)	-60.4% (active)	1.37% (active)
COC(=O)c1cnc2c(c1)Oc1ccccc1-c1ccnn1-2	102%	90.3%	86.5%	106%	90.7%	94.3%	94.1%	106%	91.3%	116%
COc1cc(-c2nc3ccccc3[nH]2)ccc1OCC(=O)N=Nc1c(O)[nH]c2ccccc12	99.4%	91.5%	98.1%	98.4%	32.1%	64%	68.9%	94.9%	83.4%	101%
CCCCOCCOCCOCc1cc2c(cc1Br)OCO2	97.1%	92.6%	99.7%	106%	94.9%	93.2%	97.8%	89.9%	106%	106%
O=C(c1ccccc1)C(Nc1ccccc1)c1ccccc1 (stereo not given)	97.8%	86.4%	79.6%	101%	89.6%	75.5%	85.6%	74.9%	86%	99%

Compound	growth [1]	growth [2]	growth [3]	growth [4]	growth [5]	growth [6]	growth [7]	growth [8]	growth [9]	growth [10]
COc1ccc2c(=O)cc(C(Cl)(Cl)Cl)oc2c1	5.59% (active)	-41.8% (active)	-78.3% (active)	1.99% (active)	-0.183% (active)	-37% (active)	-91.9% (active)	-73.2% (active)	-15.5% (active)	-82.7% (active)
CCN(CC)CCOC(=O)c1ccc(NC(=O)Nc2cccc(Cl)c2)cc1	95.6%	96.3%	81.8%	108%	96.5%	94.7%	101%	102%	94.6%	106%
O=C(N/N=C\c1cc(Cl)ccc1O)c1ccncc1	26.3%	65.4%	74.2%	62%	43.9%	61%	37%	46.2%	30.9%	64.5%
Cc1ccc2c3c(cccc13)-c1ccccc1C2=O	85%	83.3%	89.6%	96.5%	87.8%	91.3%	91.3%	90.6%	97.8%	121%
O=C(OCc1ncc(-c2ccc(C(F)(F)F)cc2)c(NC2CCCCCC2)n1)c1c(F)c(F)c(F)c(F)c1F	89.3%	43.1%	76.1%	73.8%	46.8%	28.6%	36.4%	36.6%	57.5%	47.4%
Cc1cc(C)c2nc(C)c(C)[n+]([O-])c2c1	97.6%	96.3%	84.1%	109%	90.6%	72.8%	104%	105%	95.4%	106%
COc1ccc(C(=O)n2nc(CC(=O)NCc3ccccc3)nc2N)cc1	107%	108%	92.9%	97.3%	105%	101%	111%	93%	101%	108%
C/C=C\COc1cc(C)c(Cl)cc1Cl	109%	114%	88.9%	97.3%	94.6%	98.5%	99.6%	100%	106%	104%
Cc1ccccc1[P+](Cc1ccccc1)(c1ccccc1)c1ccccc1	90.1%	7.47% (active)	6.56% (active)	24.7%	12.1%	9.34% (active)	-14% (active)	0.358% (active)	22.4%	27.3%
Cc1ccc([P+](Cc2ccccc2)(c2ccccc2)c2ccccc2)cc1	87.4%	3.42% (active)	6.53% (active)	24.7%	10.1%	2.37% (active)	-43% (active)	1.54% (active)	16.8%	24.4%
CCCCn1c(=O)[nH]c2c(c1=O)C(c1ccc(Cl)cc1)c1c([nH]c(=O)n(CCCC)c1=O)N2	95.6%	97.2%	91.7%	99.5%	94%	93.4%	102%	98.2%	94.9%	102%
COc1cc(-c2cc(-c3cc(OC)c(OC)c(OC)c3)nc3nc(N)[nH]c(=O)c23)ccc1Oc1ccnc2cc(Cl)ccc12	14.6%	104%	-8.67% (active)	59.4%	23%	25.9%	27%	49.8%	27.8%	56.9%
CCOc1nc(-c2ccccc2)cc2c(O)c(C(=O)N/N=C/c3ccc(OC)cc3)[nH]c(=O)c12	110%	108%	91.7%	96.9%	100%	88%	53.5%	104%	114%	114%
COc1c(C)c(C)c(OC)c2c1[nH]c(=O)c1c3cccnc3cn21	118%	104%	106%	108%	106%	97.3%	119%	98.4%	107%	125%
COc1ccc(-c2csc(NC(=O)CO[N+](=O)[O-])n2)cc1	104%	105%	96.1%	102%	98.6%	80.7%	30.3%	101%	88%	105%
Fc1ccc2[nH]c3c(NCCCN4CCOCC4)ncnc3c2c1	91.1%	66.1%	-0.656% (active)	91.7%	41.1%	83%	92.2%	92.3%	69.1%	104%
Fc1ccc(Nc2ccnc(N3CCN(c4ccnc5cc(Cl)ccc45)CC3)n2)cc1	38.4%	22.3%	74.2%	65.7%	47%	23%	26%	45.3%	49.8%	81%
COc1ccc(Cn2cc3c(c2-c2cc(OC)c(OC)c(OC)c2)CCc2cnoc2-3)cc1N	17.5%	8.78% (active)	50.5%	44.6%	23.2%	31.1%	-17.9% (active)	50.5%	18.7%	62%
N#CC1C=Cc2c(ccc3ccccc23)N1C(=O)c1ccccc1 (stereo not given)	20.6%	8.15% (active)	22%	43.3%		32.6%	12.7%	37.7%	27.5%	48.9%

Compound	growth [1]	growth [2]	growth [3]	growth [4]	growth [5]	growth [6]	growth [7]	growth [8]	growth [9]	growth [10]
N#CN1CC[C@H](C(=O)Nc2ncc(-c3ccncc3)s2)C1	2.59% (active)	-39.9% (active)	-37.5% (active)	9.6% (active)		5.04% (active)	-17.1% (active)	-26.9% (active)	2.09% (active)	5.92% (active)
COc1cccc(C(=O)N(c2ccc(F)c(F)c2)C(C(=O)NC(C)(C)C)c2cc3c(C)cc(C)cc3nc2Cl)c1 (stereo not given)	56.5%	71.1%	62.9%	74.1%		30.9%	58.2%	66.6%	68.7%	85.6%
Clc1ccc(-c2nc(-c3cccs3)cn3ccnc23)cc1	31.2%	41.6%	68.1%	88.6%		62.4%	53.2%	60.2%	61.4%	92.5%
COc1ccc(C2=NNC(c3sc(Cl)nc3Cl)C2)cc1 (stereo not given)	34.2%	85.9%		95.6%	93.7%	89.6%	54.6%	96%	9.86% (active)	98.9%
CC(=O)Nc1nc(C)c(C(=O)NNC=O)s1	99.5%	99.8%	94.8%	117%		91.6%	104%	97.1%	104%	104%
CC(C)(C)CC(C)(C)c1ccc(O)c(Cc2ccc(Cl)cc2Cl)c1	-78.7% (active)	-92.4% (active)	-77.7% (active)	-82.9% (active)		-65.2% (active)	-95.1% (active)	-87.9% (active)	-95.4% (active)	-84.9% (active)
CN(C)c1ccc2cc(-c3cc4c(oc3=O)-c3ccccc3OC4O)c(=O)oc2c1 (stereo not given)	7.71% (active)	18.9%	24%	36.7%		-5.5% (active)	-34% (active)	33.4%	-32.4% (active)	64.5%
COc1cc(/C=C2\C(=O)Nc3cc(C)c(O)cc32)cc(OC)c1OC	33.7%	22.4%	55.1%	71.6%		33.5%	47%	57.9%	45.7%	73.2%
CCN(CCCNC(=O)Cc1cc(=O)oc2cc(N(C)C)ccc12)CCNc1ccnc2cc(Cl)ccc12	83.2%	18.6%	88.6%	91.5%		78.7%	76.2%	98.7%	66.4%	85%
CCSc1nc2c([nH]1)c(=O)n(C)c(=S)n2C	105%	109%	126%	109%		101%	119%	105%	96.9%	128%
Cc1ccc2c(c1)-c1cc(C)nn1-c1ccc(C#N)cc1O2	38.7%	20%	48.8%	68.6%		66.2%	75.9%	52.4%	49.4%	70.3%
Cc1[nH]nc2c(=S)[nH]c(=O)[nH]c12	103%	108%	89.7%	101%		97.1%	94.4%	88.5%	99.9%	102%
Nc1ncc(-c2ccc(C(F)(F)F)cc2)c(NC2CCCCCC2)n1	73.7%	31.5%	57.8%	49.9%		12%	3.53% (active)	0.46% (active)	48%	33.7%
COc1cccc2c1O/C(=C\c1ncc([N+](=O)[O-])n1C)C2=O	5.88% (active)	-20.7% (active)	39.2%	-2.3% (active)		-21.2% (active)	-92.4% (active)	-77.7% (active)	-58.8% (active)	-25.4% (active)
CC(C)C(C)C(N)C(=O)O (stereo not given)	97.6%	107%	95.2%	115%		98.2%	102%	113%	96%	108%
CCc1nn2c(-c3cc(OC)c(OC)c(OC)c3)c(-c3cc(OC)c(OC)c(OC)c3)nc2s1	77.9%	69.6%	-25.6% (active)	61.9%		82.9%	89.7%	63.1%	85.1%	85.8%
CC(=O)OCC(COC(C)=O)(COC(C)=O)COC(C)=O	102%	102%	105%	104%		102%	93%	103%	98.1%	121%
CC(=O)OC1Oc2ccccc2-c2oc(=O)c(-c3ccc(F)cc3)cc21 (stereo not given)	95.8%	99%	71.8%	100%		110%	-35.4% (active)	50%	85.3%	96.7%
O=c1cc(CSc2nnc(-c3ccccc3)n2-c2ccc(F)cc2)c2ccc3ccccc3c2o1	98.2%	96.4%	92.9%	99.1%		79%	79%	83.2%	90.3%	104%
